Hit rate of the full screen: of about 420,000 compounds, about 64,000 (15%) were called active. Inconclusive results (about 27%) are left out. The call rests on the fitted dose curve; in most records, active means well fitted inhibition curve with a large enough effect; inconclusive means small, poorly fitted or top-dose-only effect; inactive means flat fitted curve, though single readings scatter. Only a sample is shown. Where a call stands in place of a potency, no number is given.
Test: qHTS for Inhibitors of human tyrosyl-DNA phosphodiesterase 1 (TDP1): qHTS in cells in absence of CPT; further: nearly all actives have a fitted effect of over 55% in size
Conditions: DT40 Tdp1-/- hTDP1 cells, no CPT, ATP luminescence, 48 h; activity change, negative = growth inhibition: at 46.2 µM (top of the series)
Outline: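 Cells were dispensed at 400 per well, compounds added by pin tool, plates incubated ≥48 hr at 37 °C, then CellTiter-Glo added for 30 min at room temperature before luminescence reading. Line: DT40 Tdp1-/- complemented with hTDP1; camptothecin omitted.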
Potency means the concentration at half of the fitted maximal effect.

Compound	Potency
O=C(Nc1cccc(OCC(=O)N2CCOCC2)c1)C1CCCCC1	inactive
CCCCN(C(=O)/C=C/c1ccco1)c1c(N)n(CC(C)C)c(=O)[nH]c1=O	inactive
CCNS(=O)(=O)c1ccc(NC(=O)CSc2nc(-c3ccco3)cc(C(F)(F)F)n2)cc1	7.31 µM (active)
CC1CCCC(NC(=O)CSc2nccn2C)C1C (stereo unspecified)	inactive
CCOC(=O)c1c(NC(=O)CSc2nnc(C)c(=O)[nH]2)sc2c1CCC2	inactive
C[C@@H]1CN([C@H](C)CO)S(=O)(=O)c2ccc(C#C[C@@H](C)O)cc2O[C@@H]1CN(C)Cc1ccc(-c2ccccc2)cc1	6.51 µM (active)
Cc1cc(Cl)c(S(=O)(=O)NCCC(=O)O)cc1OCC(N)=O	inactive
CCOC(=O)C1(Cc2ccccc2C)CCCN(C(=O)CN2C(=O)CSC2=O)C1 (stereo unspecified)	inactive
CCOc1ccc(S(=O)(=O)NCc2ccc3c(c2)OCO3)cc1C	inactive
COc1cc(CNc2ncn[nH]2)ccc1OCc1ccccc1C	inactive
O=C(Cc1ccccc1)NNS(=O)(=O)c1ccc([N+](=O)[O-])cc1	inactive
CCCCn1c(SCC(=O)NCCc2ccc(OC)c(OC)c2)nc2c1c(=O)n(C)c(=O)n2C	inactive
O=C1/C(=C\c2ccc(O)cc2)CCC1CNc1ccc(Cl)cc1 (stereo unspecified)	3.26 µM (active)
CC(C)(C)n1nnnc1C(c1ccc(F)cc1)N1CCN(Cc2ccc3c(c2)OCO3)CC1 (stereo unspecified)	inactive
COc1ccc(NS(=O)(=O)c2cccc3nsnc23)cc1Cl	inactive
CC(=O)Nc1ccc(Nc2nc3c(S(=O)(=O)c4ccc(C)c(C)c4)nnn3c3ccccc23)cc1	inactive
Cc1nonc1C(=O)N/N=C/c1ccc(O)cc1	inactive
Cc1ccc(Cc2cncc(O)c2)cc1S(=O)(=O)O	inactive
Nc1nonc1-n1nnc(C(=O)N/N=C/c2cc(Br)ccc2O)c1CSC1=NCCS1	6.51 µM (active)
Cc1c(C(=O)NCC2CC2)sc(=O)n1Cc1cccc(F)c1	inactive
O=C(Nc1cc(-c2nc3ccccc3o2)ccc1Cl)c1cc([N+](=O)[O-])ccc1N1CCOCC1	inactive
Cc1ccc(C)c(CN2C(=O)c3ccccc3S(=O)c3ccc(C(=O)N4CCOCC4)cc32)c1 (stereo unspecified)	inactive

Compound	Potency
CN(NC(=O)C1CC(=O)N(c2ccccc2)C1)C1=NS(=O)(=O)c2ccccc21 (stereo unspecified)	inactive
CC(Oc1ccc(Cl)cc1Cl)C(=O)/C=C/N(C)C (stereo unspecified)	inactive
Cc1sc2ncnc(SCC(=O)NC3CCS(=O)(=O)C3)c2c1C (stereo unspecified)	inactive
CCOc1cc(S(=O)(=O)NC2CC(C)(C)NC(C)(C)C2)ccc1F	inactive
CC(C)Cn1c(=O)c2ccccc2n2c(CCC(=O)NCc3ccccn3)nnc12	inactive
Cc1cccc(CSc2ccc(-c3cccs3)nn2)c1	inactive
O=C1CSc2ccc(C(=O)NCc3ccccn3)cc2N1	inactive
O=c1c(CCc2ccccc2)nc2cncnc2n1C1CC1	inactive
CCCCNC(=O)N1CCCC(N(C)CCc2ccc(OC)c(OC)c2)C1 (stereo unspecified)	inactive
COc1ccc(-n2c(C)cc(C(=O)CSc3nnc(-c4cccs4)o3)c2C)cc1	16.4 µM (active)
CN(C)C(=O)c1cccc(-c2cnc3sc(NCc4ccc5c(c4)OCO5)nn23)c1	13 µM (active)
CCOc1ccc(N2CC(C(=O)NCCN3C(=O)S/C(=C\c4cccnc4)C3=O)CC2=O)cc1 (stereo unspecified)	inactive
O=S(=O)(Nc1cc(S(=O)(=O)N2CCOCC2)ccc1N1CCCC1)c1cccs1	inactive
Cc1ccc(-c2nc(-c3ccncc3)no2)c(C)c1	inactive
CC(=O)Cn1ncc(N2CCOCC2)c(Br)c1=O	inactive
O=C(O)C1CCCN1S(=O)(=O)c1ccc(Br)cc1 (stereo unspecified)	inactive
O=C(Nc1nccs1)c1cc(S(=O)(=O)N2CCOCC2)c(Cl)cc1Cl	inactive
O=C(CCNC(=O)c1ccc([N+](=O)[O-])cc1)NC1CCCCC1	inactive
NNC(=O)c1ccc(Cl)cc1Cl	inactive
O=C(CSc1nc2ccc(Nc3nc(N4CCOCC4)nc(N4CCOCC4)n3)cc2s1)NCc1ccco1	13 µM (active)
COCCn1cnc2c1c(=O)n(Cc1ccc(Br)cc1)c(=O)n2Cc1ccccc1	inactive
COc1ccc(CC(NC(C)=O)C(=O)NC2CCN(C(=O)c3ccc(Cl)cc3)CC2)cc1 (stereo unspecified)	inactive

Compound	Potency
COc1ccccc1N1CCN(C(=O)CSc2ncnc3c2cnn3-c2ccc(C)c(C)c2)CC1	23.1 µM (active)
COC(=O)C1=CN(c2c(C)cc(C)cc2C)C(N)=C(C#N)C1c1cccc(F)c1 (stereo unspecified)	14.6 µM (active)
COc1ccc(C(CNC(=O)c2ccc(S(=O)(=O)Nc3ccccc3C)cc2)N2CCOCC2)cc1 (stereo unspecified)	inactive
COc1ccc(NC(=O)C2CCC(CNc3c(N4CCCCC4)c(=O)c3=O)CC2)c(OC)c1 (stereo unspecified)	inactive
CN(CC(=O)NCCN1CCOCC1)S(=O)(=O)c1ccc(F)cc1	inactive
O=C(CCN1C(=O)c2ccccc2C1=O)Nc1cccc(F)c1	inactive
O=C(OCCN1C(=O)c2ccccc2C1=O)[C@@H]1CC(O)CN1S(=O)(=O)c1ccccc1[N+](=O)[O-] (stereo partly specified)	inactive
CCOC(=O)c1c(C)[nH]c(C(=O)OCC(=O)c2ccc(OC)cc2OC)c1C	inactive
Cc1[nH]c(C)c(S(=O)(=O)N2CCC(C)CC2)c1C(=O)N1CCCC1	inactive
O=C(c1cn(-c2ccccc2)nc1-c1cccnc1)N1CCCCC1	inactive
Cc1nc(-c2ccc(Cl)cc2)sc1C1(C)CC(c2ccccc2F)=NO1 (stereo unspecified)	inactive
Cc1nc2cnc(N3CCN(C)CC3)nc2n(CCC#N)c1=O	inactive
Cc1cccc(-n2c(C)cc(/C=N/NC(N)=S)c2C)c1	5.8 µM (active)
Cc1ccc(NS(=O)(=O)c2ccc(-c3coc(C)n3)cc2)c(C)c1	inactive
CC(=O)Nc1cccc(C(=O)OCN2C(=O)c3ccccc3C2=O)c1	inactive
CC1CCc2sc3nc(N4CCN(CCO)CC4)n4ncnc4c3c2C1 (stereo unspecified)	inactive
COc1ccc(C(N)c2csc(NC(=O)Nc3cccc(C(F)(F)F)c3)n2)cc1 (stereo unspecified)	13 µM (active)
Cc1n[nH]c(C)c1S(=O)(=O)N1CCCC(C(=O)Nc2ccc(Br)cc2)C1 (stereo unspecified)	16.4 µM (active)
CC(=O)O[C@H]1CC[C@@]2(C)[C@@H](CC[C@@H]3[C@@H]2CC[C@]2(C)[C@@H](C(C)(C)O)C[C@@H]32)C1	inactive
CCN1CCN(C(=O)CN(C)S(=O)(=O)c2ccc(OC)cc2)CC1	inactive
CNC(=O)C1CC(=O)N(c2ccc(OCC(=O)Nc3ccccc3C)cc2)C1 (stereo unspecified)	inactive
COc1ccccc1CCNC(=O)CSc1nnc2ccc(-c3cccnc3)nn12	inactive

Reference: PubChem BioAssay AID686978 (National Center for Advancing Translational Sciences (NCATS), 2013)
